# Assay results: PubChem BioAssay (EPA / NIEHS)
# Inconclusive results are not listed. Calls of active or inactive are those of the source. The calls were made as follows, unless noted: active = hit-call score of the fitted dose curve at least 0.9, where 1 is the maximum; inactive = score below 0.9.
# How the values were obtained:
# [1] = biological target: Nuclear respiratory factor 1 (Homo sapiens) (UniProt Q16656); experiment: ATG_NRF1_CIS: Attagene CIS-FACTORIAL HepG2 Assay for human Nuclear Respiratory Factor 1 (NRF1) Orphan Gene (AID 2282987); conditions: HepG2 NRF1 cis-element reporter, Attagene multiplex; actives raise or lower the signal
# Sequence of Nuclear respiratory factor 1 (Homo sapiens) (Q16656 whole entry, looked up): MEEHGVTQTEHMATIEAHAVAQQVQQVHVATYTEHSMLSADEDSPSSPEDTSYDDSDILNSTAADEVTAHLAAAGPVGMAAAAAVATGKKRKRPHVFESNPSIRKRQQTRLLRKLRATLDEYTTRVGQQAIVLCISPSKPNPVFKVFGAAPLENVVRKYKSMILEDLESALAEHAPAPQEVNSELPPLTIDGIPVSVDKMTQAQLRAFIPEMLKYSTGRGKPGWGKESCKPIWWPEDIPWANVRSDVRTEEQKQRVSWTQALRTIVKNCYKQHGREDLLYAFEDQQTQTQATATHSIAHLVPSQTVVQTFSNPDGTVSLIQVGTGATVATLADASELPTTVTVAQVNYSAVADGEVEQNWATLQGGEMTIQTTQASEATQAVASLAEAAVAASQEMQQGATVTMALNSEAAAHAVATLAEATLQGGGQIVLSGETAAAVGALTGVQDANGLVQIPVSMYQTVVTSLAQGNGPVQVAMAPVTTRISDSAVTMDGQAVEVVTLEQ
# Procedure, shortened: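 Transcriptional reporter readout, one component of a 52-endpoint multiplexed HepG2 panel. Exposure 24 h; mRNA detected via RT-PCR and fluorescent capillary electrophoresis; fitting in both directions against DMSO.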
# [2] = ATG_NFI_CIS: Attagene CIS-FACTORIAL HepG2 Assay for human Nuclear Factor I (NFI) (AID 2282989); conditions: HepG2 cis-regulatory reporter, NFI response element transcription; actives raise or lower the signal
# Procedure, shortened: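 HepG2, transient MRTU, 24 h exposure; RNA→cDNA→PCR→FAM label→HpaI→CE fluorescence. Bidirectional fit, DMSO = baseline.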
# [3] = biological target: Myc proto-oncogene protein (Homo sapiens) (UniProt P01106); experiment: ATG_Myc_CIS: Attagene CIS-FACTORIAL HepG2 Assay for human Myelocytomatosis (Myc) Proto-Oncogene Transcription Factor (AID 2282990); conditions: HepG2, Attagene cis-reporter transcription factor activity; actives raise or lower the signal
# Sequence of Myc proto-oncogene protein (Homo sapiens) (P01106 whole entry, looked up): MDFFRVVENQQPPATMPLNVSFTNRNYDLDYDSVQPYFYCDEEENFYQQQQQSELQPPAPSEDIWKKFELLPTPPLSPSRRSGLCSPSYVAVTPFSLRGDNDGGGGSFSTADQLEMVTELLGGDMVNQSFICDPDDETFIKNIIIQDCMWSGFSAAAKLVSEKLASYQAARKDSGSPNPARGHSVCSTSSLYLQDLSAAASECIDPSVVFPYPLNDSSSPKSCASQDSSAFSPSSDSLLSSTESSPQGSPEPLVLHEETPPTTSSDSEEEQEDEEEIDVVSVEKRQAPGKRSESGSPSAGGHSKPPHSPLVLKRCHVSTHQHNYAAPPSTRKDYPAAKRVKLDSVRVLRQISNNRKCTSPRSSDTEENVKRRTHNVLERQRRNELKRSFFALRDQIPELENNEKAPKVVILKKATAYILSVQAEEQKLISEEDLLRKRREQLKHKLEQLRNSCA
# Procedure, shortened: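 DMSO-normalised, bidirectionally fitted reporter mRNA signal. HepG2 cells transfected with cis reporter constructs, treated 24 h; transcripts detected by RT-PCR, 6-FAM primer extension and CE.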
# [4] = ATG_NRF2_ARE_CIS: Attagene CIS-FACTORIAL HepG2 Assay for human Nuclear Factor Erythroid 2 Related Factor 2 (NFR2) response to Antioxidant Response Elements (ARE) (AID 2282992); conditions: HepG2 Attagene ARE/NRF2 reporter, transcription factor activity; actives raise or lower the signal;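 as to AC50: reporter mRNA level measured by RT-PCR and capillary electrophoresis fluorescence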
# Procedure, shortened: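 Readout: reporter mRNA quantified by RT-PCR plus FAM-labelled primer extension, HpaI digestion and capillary electrophoresis, 24 h after dosing transfected HepG2 cells. Gain or loss of signal is fitted bidirectionally against DMSO baseline.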
# [5] = ATG_Oct_MLP_CIS: Attagene CIS-FACTORIAL HepG2 Assay for human Octamer-Binding Transcription Factor (Oct) (AID 2282993); conditions: HepG2 Attagene cis-factorial Oct reporter, mRNA; actives raise or lower the signal
# Procedure, shortened: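 Multiplexed cis-reporter assay in human liver HepG2 cells, 24 h incubation. Reporter RNA amplified and labelled, then resolved by capillary electrophoresis; DMSO serves as negative control and baseline.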
# [6] = biological target: Cellular tumor antigen p53 (Homo sapiens) (UniProt P04637); experiment: ATG_p53_CIS: Attagene CIS-FACTORIAL HepG2 Assay for human p53 Transcription Factor (AID 2282994); conditions: HepG2 p53 cis-element reporter, Attagene mRNA; actives raise or lower the signal
# Sequence of Cellular tumor antigen p53 (Homo sapiens) (P04637 whole entry, looked up): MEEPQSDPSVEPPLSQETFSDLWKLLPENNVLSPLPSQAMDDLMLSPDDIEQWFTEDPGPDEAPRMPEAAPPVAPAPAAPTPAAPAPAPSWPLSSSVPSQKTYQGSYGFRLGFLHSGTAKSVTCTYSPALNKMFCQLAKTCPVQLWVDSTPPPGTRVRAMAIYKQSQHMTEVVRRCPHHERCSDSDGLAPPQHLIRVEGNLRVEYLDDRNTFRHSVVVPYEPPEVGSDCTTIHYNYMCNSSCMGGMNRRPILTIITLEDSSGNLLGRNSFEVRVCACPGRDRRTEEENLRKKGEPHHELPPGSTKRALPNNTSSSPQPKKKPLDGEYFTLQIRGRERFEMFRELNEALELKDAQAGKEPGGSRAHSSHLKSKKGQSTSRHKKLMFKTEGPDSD
# Procedure, shortened: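 Read-out: reporter mRNA by RT-PCR plus capillary electrophoresis with fluorescence detection. Human HepG2 liver cells carried transfected multi-reporter cis-element constructs, dosed 24 h. Gain or loss of signal fitted bidirectionally against DMSO control.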
# [7] = BSK_3C_TissueFactor: BioMAP Diversity Plus: 3C Assay for Tissue Factor Biomarker Activity (AID 2282997); conditions: BioMAP 3C HUVEC, tissue factor biomarker readout; actives raise or lower the signal
# Procedure, shortened: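 HUVEC, 3C system, 24 h post-dose; Tissue Factor by ELISA; bidirectional fit vs DMSO baseline.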
# [8] = BSK_3C_uPAR: BioMAP Diversity Plus: 3C Assay for Urokinase-type plasminogen activator receptor (uPAR) Biomarker Activity (AID 2282998); conditions: BioMAP 3C HUVEC, uPAR biomarker ELISA; actives raise or lower the signal
# Procedure, shortened: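 Dose primary human umbilical vein endothelial cells, incubate 24 h, measure cell-surface uPAR by ELISA, then fit the signal in both directions against the DMSO negative control.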
# [9] = BSK_3C_VCAM1: BioMAP Diversity Plus: 3C Assay for Vascular cell adhesion molecule 1 (VCAM1) Biomarker Activity (AID 2282999); conditions: BioMAP 3C HUVEC, VCAM1 ELISA, cytokine-stimulated; actives raise or lower the signal
# Procedure, shortened: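 Vascular primary endothelium (human umbilical vein) was exposed to chemicals and assayed 24 h later. VCAM-1 levels came from ELISA, with DMSO serving as baseline for bidirectional fitting.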
# [10] = BSK_4H_Eotaxin3: BioMAP Diversity Plus: 4H Assay for Eotaxin 3 Biomarker Activity (AID 2283000); conditions: primary human endothelial cells (HUVEC); actives raise or lower the signal;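 as to outcome: CCL26 protein level quantified by ELISA in parallel with SRB cytotoxicity check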
# Procedure, shortened: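 Readout is Eotaxin-3 (CCL26) level by ELISA in primary human umbilical vein endothelial cells harvested 24 h after chemical exposure; activity fitted in both directions against DMSO control.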
# [11] = biological target: human Peroxisome Proliferator-activated Receptor alpha (PPARa), PPARA (gene 5465) (UniProt Q07869); experiment: ATG_PPARa_TRANS: Attagene TRANS-FACTORIAL HepG2 Assay for human Peroxisome Proliferator-activated Receptor alpha (PPARa) (AID 2283001; active = hit-call score of the fitted dose curve at least 0.9, where 1 is the maximum)
# Sequence of human Peroxisome Proliferator-activated Receptor alpha (PPARa), PPARA (gene 5465) (Q07869 whole entry, looked up, the tested form may be a part): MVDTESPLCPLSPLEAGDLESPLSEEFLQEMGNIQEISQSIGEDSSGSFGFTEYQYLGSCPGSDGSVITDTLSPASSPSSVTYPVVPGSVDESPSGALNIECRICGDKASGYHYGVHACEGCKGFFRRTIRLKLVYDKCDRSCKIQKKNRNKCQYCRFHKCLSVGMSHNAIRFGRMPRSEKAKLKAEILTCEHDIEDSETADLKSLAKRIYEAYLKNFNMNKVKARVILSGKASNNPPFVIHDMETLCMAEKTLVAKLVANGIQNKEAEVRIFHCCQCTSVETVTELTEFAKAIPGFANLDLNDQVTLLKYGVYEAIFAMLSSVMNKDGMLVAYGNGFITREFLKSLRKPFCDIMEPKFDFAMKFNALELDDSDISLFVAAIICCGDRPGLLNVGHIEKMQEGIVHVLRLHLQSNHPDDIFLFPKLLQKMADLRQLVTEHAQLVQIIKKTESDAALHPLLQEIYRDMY
# Procedure, shortened: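 Exposure: 24 h, transiently transfected HepG2 cells. Endpoint: GAL4-UAS reporter mRNA, RT-PCR with capillary electrophoresis fluorescence. Baseline: DMSO; increases fitted.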
# [12] = biological target: human Peroxisome Proliferator-activated Receptor delta (PPARd), PPARD (gene 5467) (UniProt Q03181); experiment: ATG_PPARd_TRANS: Attagene TRANS-FACTORIAL HepG2 Assay for human Peroxisome Proliferator-activated Receptor delta (PPARd) (AID 2283002; active = hit-call score of the fitted dose curve at least 0.9, where 1 is the maximum)
# Sequence of human Peroxisome Proliferator-activated Receptor delta (PPARd), PPARD (gene 5467) (Q03181 whole entry, looked up, the tested form may be a part): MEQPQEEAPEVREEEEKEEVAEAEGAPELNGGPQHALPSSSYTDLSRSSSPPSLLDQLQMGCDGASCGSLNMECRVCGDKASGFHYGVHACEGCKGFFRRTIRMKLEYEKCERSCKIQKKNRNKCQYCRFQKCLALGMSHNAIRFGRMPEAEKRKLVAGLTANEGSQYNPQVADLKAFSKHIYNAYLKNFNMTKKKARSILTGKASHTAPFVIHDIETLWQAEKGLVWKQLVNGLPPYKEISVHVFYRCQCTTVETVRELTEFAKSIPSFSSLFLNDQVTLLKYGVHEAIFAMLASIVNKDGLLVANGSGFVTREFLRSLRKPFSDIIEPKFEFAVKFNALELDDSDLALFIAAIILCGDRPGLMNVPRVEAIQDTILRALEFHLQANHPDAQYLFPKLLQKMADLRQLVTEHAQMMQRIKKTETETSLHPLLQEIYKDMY
# Procedure, shortened: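 Measured quantity: GAL4-UAS reporter transcript induction in HepG2 after 24 h chemical dosing, with NR-Gal4 chimeras supplied by transient transfection. Detection by RT-PCR and capillary electrophoresis; upward fit against DMSO.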
# [13] = read-out: Intercellular Adhesion Molecule 1 (ICAM1), ICAM1 (gene 3383); experiment: BSK_3C_ICAM1: BioMAP Diversity Plus: 3C Assay for Intercellular Adhesion Molecule 1 (ICAM1) Biomarker Activity (AID 2283003); conditions: primary human endothelial cells (HUVEC); actives raise or lower the signal
# Procedure, shortened: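 Using DMSO as baseline, bidirectional curve fitting was applied to ICAM-1 ELISA signals from HUVEC in the 3C system, measured 24 h after compound addition.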
# [14] = biological target: Retinoic acid receptor alpha (Homo sapiens) (UniProt P10276); experiment: ATG_RARa_TRANS: Attagene TRANS-FACTORIAL HepG2 Assay for human Retinoic Acid Receptor alpha (RARa) (AID 2283005; active = hit-call score of the fitted dose curve at least 0.9, where 1 is the maximum)
# Sequence of Retinoic acid receptor alpha (Homo sapiens) (P10276 whole entry, looked up, the tested form may be a part): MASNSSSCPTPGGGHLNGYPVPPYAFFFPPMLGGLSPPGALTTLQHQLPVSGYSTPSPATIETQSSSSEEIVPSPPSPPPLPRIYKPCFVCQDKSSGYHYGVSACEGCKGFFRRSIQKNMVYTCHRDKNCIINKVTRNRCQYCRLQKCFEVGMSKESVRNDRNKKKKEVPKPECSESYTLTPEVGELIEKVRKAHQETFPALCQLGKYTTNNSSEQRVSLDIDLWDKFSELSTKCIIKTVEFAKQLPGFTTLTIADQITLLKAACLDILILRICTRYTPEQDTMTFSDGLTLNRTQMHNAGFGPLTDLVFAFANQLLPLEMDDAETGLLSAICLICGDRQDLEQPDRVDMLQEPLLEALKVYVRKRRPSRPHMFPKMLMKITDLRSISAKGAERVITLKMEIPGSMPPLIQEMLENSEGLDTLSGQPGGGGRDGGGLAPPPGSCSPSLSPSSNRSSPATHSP
# Procedure, shortened: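 HepG2 cells transiently transfected with multiple reporter units expressing chimeric RARα-GAL4 fusion, with GAL4-UAS-driven reporters. After 24 h compound exposure, reporter mRNA induction quantified by RT-PCR and capillary electrophoresis with fluorescent labeling; gain-of-signal fitted relative to DMSO control.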
# [15] = BSK_3C_Proliferation: Cell Proliferation Assessment in the BioMAP Diversity Plus: 3C Assay (AID 2283006); conditions: primary human endothelial cells (HUVEC);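 as to AC50: potency may reflect either rise or fall in cell number versus DMSO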
# Procedure, shortened: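 Measured here: sulforhodamine B (0.1%) staining of TCA-fixed sub-confluent umbilical vein endothelial cultures 48 h post-dosing, absorbance 560 nm. DMSO served as negative control and baseline; both signal gain and loss were modelled.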
# [16] = biological target: Nuclear receptor subfamily 1 group I member 2 (Homo sapiens) (UniProt O75469); experiment: ATG_PXR_TRANS: Attagene TRANS-FACTORIAL HepG2 Assay for human Pregnane X Receptor (PXR) (AID 2283008; active = hit-call score of the fitted dose curve at least 0.9, where 1 is the maximum)
# Sequence of Nuclear receptor subfamily 1 group I member 2 (Homo sapiens) (O75469 whole entry, looked up, the tested form may be a part): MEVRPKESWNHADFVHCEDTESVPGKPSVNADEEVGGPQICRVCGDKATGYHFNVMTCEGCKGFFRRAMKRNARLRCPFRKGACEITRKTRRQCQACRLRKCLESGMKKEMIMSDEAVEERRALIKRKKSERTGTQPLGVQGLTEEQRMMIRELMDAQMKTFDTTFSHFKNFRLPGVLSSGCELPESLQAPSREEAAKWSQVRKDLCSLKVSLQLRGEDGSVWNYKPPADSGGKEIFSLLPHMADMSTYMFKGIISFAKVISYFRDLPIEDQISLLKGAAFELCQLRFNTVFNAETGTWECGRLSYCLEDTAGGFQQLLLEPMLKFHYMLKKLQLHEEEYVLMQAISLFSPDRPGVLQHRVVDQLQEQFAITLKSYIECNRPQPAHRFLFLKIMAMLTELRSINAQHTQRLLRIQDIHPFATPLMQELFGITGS
# Procedure, shortened: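 Trans-factorial format: exogenous NR-Gal4 fusion activity, not endogenous factor, in transfected human HepG2 liver cells. After 24 h dosing, RNA isolated, reverse-transcribed, amplified and resolved by capillary electrophoresis; induction scored versus DMSO.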
# [17] = ATG_NF_kB_CIS: Attagene CIS-FACTORIAL HepG2 Assay for human Nuclear Factor Kappa B (NF-kB) (AID 2282991); conditions: HepG2 Attagene cis-factorial NF-kB reporter mRNA; actives raise or lower the signal
# Procedure, shortened: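 HepG2, transient multi-reporter transfection, cis promoter elements (endogenous TFs). 24 h exposure. Total RNA → RT → PCR → 6-FAM label → HpaI → CE. Gain/loss vs DMSO.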
# [18] = biological target: Peroxisome proliferator-activated receptor gamma (Homo sapiens) (UniProt P37231); experiment: ATG_PPARg_TRANS: Attagene TRANS-FACTORIAL HepG2 Assay for human Peroxisome Proliferator-activated Receptor-gamma (PPARg) (AID 2283007; active = hit-call score of the fitted dose curve at least 0.9, where 1 is the maximum)
# Sequence of Peroxisome proliferator-activated receptor gamma (Homo sapiens) (P37231 whole entry, looked up): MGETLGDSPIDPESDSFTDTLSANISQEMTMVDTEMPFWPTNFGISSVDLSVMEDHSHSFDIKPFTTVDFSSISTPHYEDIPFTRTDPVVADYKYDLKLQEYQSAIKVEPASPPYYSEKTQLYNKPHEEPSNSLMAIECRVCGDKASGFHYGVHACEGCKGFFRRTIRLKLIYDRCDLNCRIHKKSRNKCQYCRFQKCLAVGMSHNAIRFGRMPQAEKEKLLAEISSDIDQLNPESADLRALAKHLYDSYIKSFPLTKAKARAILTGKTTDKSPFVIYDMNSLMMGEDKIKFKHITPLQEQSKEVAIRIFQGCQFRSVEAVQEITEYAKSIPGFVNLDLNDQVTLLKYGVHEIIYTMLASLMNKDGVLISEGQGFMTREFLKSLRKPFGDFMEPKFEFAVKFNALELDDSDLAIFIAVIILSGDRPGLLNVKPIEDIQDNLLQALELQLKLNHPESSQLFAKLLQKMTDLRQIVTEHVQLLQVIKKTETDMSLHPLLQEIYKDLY
# Procedure, shortened: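 Multiplexed reporter transcription units in HepG2, 24 h dosing, reporter transcripts quantified by fluorescent RT-PCR and capillary electrophoresis. Increase over DMSO scored.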
# [19] = biological target: human Retinoic Acid Receptor gamma (RARg), RARG (gene 5916) (UniProt P13631); experiment: ATG_RARg_TRANS: Attagene TRANS-FACTORIAL HepG2 Assay for human Retinoic Acid Receptor gamma (RARg) (AID 2283009; active = hit-call score of the fitted dose curve at least 0.9, where 1 is the maximum)
# Sequence of human Retinoic Acid Receptor gamma (RARg), RARG (gene 5916) (P13631 whole entry, looked up, the tested form may be a part): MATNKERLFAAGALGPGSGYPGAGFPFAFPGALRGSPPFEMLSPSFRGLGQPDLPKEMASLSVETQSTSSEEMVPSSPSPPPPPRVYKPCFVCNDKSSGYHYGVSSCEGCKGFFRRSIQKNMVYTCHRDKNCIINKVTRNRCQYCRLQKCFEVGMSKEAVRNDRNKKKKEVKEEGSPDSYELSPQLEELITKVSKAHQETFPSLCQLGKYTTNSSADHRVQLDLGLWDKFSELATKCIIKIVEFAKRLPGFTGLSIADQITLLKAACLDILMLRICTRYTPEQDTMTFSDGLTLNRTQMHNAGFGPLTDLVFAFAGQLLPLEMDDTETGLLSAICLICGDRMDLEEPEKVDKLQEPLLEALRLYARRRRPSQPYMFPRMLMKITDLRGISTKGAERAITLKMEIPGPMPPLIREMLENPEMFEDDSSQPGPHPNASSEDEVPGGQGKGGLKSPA
# Procedure, shortened: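 Gain-of-signal relative to DMSO is reported from fluorescent capillary electrophoresis of RT-PCR reporter products. These came from HepG2 cells expressing transfected RARg-GAL4 chimeras with UAS reporters, harvested 24 h after dosing.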
# [20] = biological target: human Retinoic Acid Receptor beta (RARb), RARB (gene 5915) (UniProt P10826); experiment: ATG_RARb_TRANS: Attagene TRANS-FACTORIAL HepG2 Assay for human Retinoic Acid Receptor beta (AID 2283004; active = hit-call score of the fitted dose curve at least 0.9, where 1 is the maximum)
# Sequence of human Retinoic Acid Receptor beta (RARb), RARB (gene 5915) (P10826 whole entry, looked up, the tested form may be a part): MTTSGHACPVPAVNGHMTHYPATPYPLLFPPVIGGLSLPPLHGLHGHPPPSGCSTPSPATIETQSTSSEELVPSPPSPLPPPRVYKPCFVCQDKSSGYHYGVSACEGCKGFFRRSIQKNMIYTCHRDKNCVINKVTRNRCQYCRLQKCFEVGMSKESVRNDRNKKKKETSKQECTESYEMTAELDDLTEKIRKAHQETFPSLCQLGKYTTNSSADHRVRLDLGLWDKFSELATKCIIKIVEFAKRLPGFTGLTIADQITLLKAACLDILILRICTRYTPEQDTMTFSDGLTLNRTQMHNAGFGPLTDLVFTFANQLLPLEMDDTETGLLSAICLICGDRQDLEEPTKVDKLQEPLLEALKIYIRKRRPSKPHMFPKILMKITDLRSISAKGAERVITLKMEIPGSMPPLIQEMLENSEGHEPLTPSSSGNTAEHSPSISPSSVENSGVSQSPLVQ
# Procedure, shortened: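 Readout is reporter mRNA induction: RNA reverse-transcribed, PCR-amplified, FAM-labelled, HpaI-cut and resolved by capillary electrophoresis. Transiently transfected HepG2 cells carrying exogenous NR–Gal4 chimeras were dosed for 24 h; activity fitted upward relative to DMSO.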
structure (smiles),measurement,setting,value
COC(=O)CCCCC(=O)OC,outcome,[1],inactive
same,outcome,[2],inactive
same,outcome,[3],inactive
same,outcome,[4],inactive
same,outcome,[5],inactive
same,outcome,[6],inactive
same,outcome,[7],inactive
same,outcome,[8],inactive
same,outcome,[9],inactive
same,outcome,[10],inactive
same,outcome,[11],inactive
same,outcome,[12],inactive
same,outcome,[13],inactive
same,outcome,[14],inactive
same,outcome,[15],inactive
same,outcome,[16],inactive
CCCCC[C@H](O)CC(=O)CCc1ccc(O)c(OC)c1,AC50,[1],152 µM (active)
same,outcome,[2],inactive
same,outcome,[3],inactive
same,outcome,[17],inactive
same,AC50,[4],29.9 µM (active)
same,outcome,[5],inactive
same,outcome,[6],inactive
same,outcome,[11],inactive
same,outcome,[12],inactive
same,AC50,[18],27.8 µM (active)
same,AC50,[16],27.6 µM (active)
same,outcome,[19],inactive
O=C(/C=C/c1ccc(O)cc1)CC(=O)/C=C/c1ccc(O)cc1,outcome,[1],inactive
same,outcome,[2],inactive
same,outcome,[3],inactive
same,outcome,[17],inactive
same,AC50,[4],2.65 µM (active)
same,outcome,[5],inactive
same,outcome,[6],inactive
same,outcome,[11],inactive
same,outcome,[20],inactive
same,AC50,[18],3.49 µM (active)
same,outcome,[16],inactive
same,outcome,[19],inactive
CCCCCCCCCCCCCCCS(=O)(=O)Oc1ccccc1,outcome,[1],inactive
same,outcome,[2],inactive
same,outcome,[3],inactive
same,outcome,[17],inactive
same,outcome,[4],inactive
same,outcome,[5],inactive
same,outcome,[6],inactive
same,outcome,[7],inactive
same,outcome,[8],inactive
same,outcome,[9],inactive
same,outcome,[10],inactive
same,outcome,[13],inactive
same,outcome,[15],inactive
same,outcome,[18],inactive
same,AC50,[16],1.21 µM (active)
CCCCCCCCCCCCN1CCCC1=O,outcome,[1],inactive
same,outcome,[2],inactive
same,outcome,[3],inactive
same,outcome,[17],inactive
same,outcome,[4],inactive
same,outcome,[5],inactive
same,outcome,[6],inactive
same,AC50,[7],33.6 µM (active)
same,AC50,[8],31.1 µM (active)
same,AC50,[9],35.2 µM (active)
same,AC50,[10],36.9 µM (active)
same,outcome,[12],inactive
same,AC50,[13],31 µM (active)
same,AC50,[15],30.6 µM (active)
same,outcome,[18],inactive
same,AC50,[16],9.09 µM (active)
Oc1cc2ccccc2c2ccccc12,outcome,[1],inactive
same,outcome,[2],inactive
same,outcome,[3],inactive
same,outcome,[17],inactive
same,outcome,[4],inactive
same,outcome,[5],inactive
same,outcome,[6],inactive
same,AC50,[7],8.37 µM (active)
same,AC50,[8],11.2 µM (active)
same,AC50,[9],8.07 µM (active)
same,AC50,[10],7.88 µM (active)
same,outcome,[12],inactive
same,AC50,[13],10.3 µM (active)
same,outcome,[20],inactive
same,AC50,[15],6.41 µM (active)
same,outcome,[16],inactive
same,outcome,[19],inactive
